Assay results taken from PubChem BioAssay (Tox21).
Inconclusive results are not listed. Entries that show only a call come without a potency. Active and inactive are the calls of the source. Calls follow the shape of the dose curve; as a rule, active = well fitted cell-killing curve with a large enough effect in the repeat runs; inconclusive = weak or mixed curves, or effect the other way; inactive = flat fitted curve, though single readings scatter.

Assay: Human pregnane X receptor (PXR) small molecule agonists, qHTS cell viability counter screen (AID 1346977); also: nearly all actives have a fitted effect of over 50% in size
Conditions: PXR-Luc HepG2 viability, CellTiter-Fluor, 24 h; series mostly up to 92.4 µM
Excerpt: U.S. Tox21 Program National Center for Advancing Translational Sciences [NCATS] NIH Chemical Genomics Center [NCGC] U.S. Environmental Protection Agency [EPA] National Institutes of Environmental Health Sciences [NIEHS] National Toxicology Program [NTP] U.S. Food and Drug Administration [FDA] Tox21 Assay Overview: The human pregnane X receptor (hPXR) regulates the expression of several drug metabolizing enzymes and induction of these proteins is a major mechanism for developing drug resistance in cancer. One such key enzyme catalyzing the drug metabolism is cytochrome P450 3A4 (CYP3A4). Changes in CYP3A4 expression affect drug metabolism, thereby reducing the therapeutic efficacy and altering toxicological response to a drug and which finally causes adverse drug interaction. To screen Tox21 libraries for compounds that activate hPXR-mediated CYP3A4 gene expression, PXR-Luc HepG2 cells were used. Also cytotoxicity of the compounds was tested in parallel by measuring the cell viability using CellTiter-Fluor assay system in the same wells.
Tox21 Assay Protocol Summary: PXR-Luc HepG2 cells were dispensed at 2,000 per well in 5uL of assay medium containing 5% charcoal-stripped FBS into white solid bottom 1536-well plates (Corning Life Sciences, Corning, NY) using a Multidrop Combi (Thermo Scientific, Waltham, MA) dispenser. The assay plates were incubated at 37 C and 5% CO2 for 5hr, and then 23nL of compounds dissolved in DMSO and positive control were transferred using a Pintool station (Wako, San Diego, CA). The assay plates were incubated at 37C and 5% CO2 for 24hr. For cytotoxicity read, after 23hr incubation at 37C, 1uL CellTiter-Fluor reagent (Promega Corporation, Madison, WI) was added to each well of the assay plates using Flying Reagent Dispenser (FRD, Aurora Discovery, San Diego, CA). After 1hr incubation at 37C and 5% CO2, the fluorescence signal was quantified using a ViewLux plate reader (PerkinElmer, Shelton, CT).
Potency is read from the fitted curve at half-maximal effect.

| Structure (SMILES) | Potency |
| --- | --- |
| CCCSC(=O)N(CCC)CCC | inactive |
| O=C(Nc1ccccc1)c1ccccc1I | inactive |
| Nc1cc2c3c(c1)C(c1ccccc1)=N[C@@H](NC(=O)c1cccnc1)C(=O)N3CC2 | inactive |
| CC(C(=O)c1ccccc1)N(C)C (stereo not given) | inactive |
| COC(=O)COc1ccc(Cl)cc1Cl | inactive |
| O=C(O)c1ccc2[nH]cc(CCCCN3CC=C(c4ccccc4)CC3)c2c1 | inactive |
| COC(C)(C)C | inactive |
| O=[N+]([O-])c1cc(Cl)c(Cl)c(Cl)c1 | inactive |
| C#C[C@]1(O)C=C[C@H]2[C@@H]3CCC4=CC(=O)CC[C@@H]4[C@H]3CC[C@@]21CC | inactive |
| CCC1(c2ccccc2)C(=O)N=C(O)NC1=O (stereo not given) | inactive |
| CC(=O)C(Cl)Cl | inactive |
| O=C1OC(CCN2CCCCC2)OC1(c1ccccc1)c1ccccc1 (stereo not given) | inactive |
| Cc1cnc[nH]1 | inactive |
| [As]#[In] | inactive |
| CNC(=O)O/N=C(\C)SC | inactive |
| N#CC(CCc1ccc(Cl)cc1)(Cn1cncn1)c1ccccc1 (stereo not given) | 61.1 µM (active) |
| COC(=O)C1=CCCN(C)C1 | inactive |
| Nc1cnn(-c2ccccc2)c(=O)c1Cl | inactive |
| C[C@H]1CCC[C@H](O)CCCCCc2cc(O)cc(O)c2C(=O)O1 | 48.9 µM (active) |
| C[C@]12CC[C@H]3[C@@H](CC=C4C[C@@H](O)CC[C@@]43C)[C@@H]1CC[C@@H]2O | inactive |

| Structure (SMILES) | Potency |
| --- | --- |
| O=C(NCO)NCO | inactive |
| CC(CC(C#N)(c1ccccc1)c1ccccc1)N(C)C (stereo not given) | 48.3 µM (active) |
| ClCCOCOCCCl | inactive |
| N#CC(O)c1ccccc1 (stereo not given) | inactive |
| CNC(=O)Oc1cccc(C(C)C)c1 | inactive |
| CC1(C)CON(Cc2ccccc2Cl)C1=O | inactive |
| CCOC(=O)NC(=S)Nc1ccccc1NC(=S)NC(=O)OCC | inactive |
| CC1CN1P(=O)(N1CC1C)N1CC1C (stereo not given) | inactive |
| COc1ccc2c(c1OC)CN1CCc3cc4c(cc3C1C2)OCO4 (stereo not given) | inactive |
| [O]=[Cd] | inactive |
| N#CCBr | inactive |
| Cc1ccccc1CO[C@@H]1C[C@@]2(C(C)C)CC[C@]1(C)O2 | inactive |
| CC1CCCCC1NC(=O)Nc1ccccc1 (stereo not given) | inactive |
| CCCCOC(=O)c1ccccc1C(=O)O | inactive |
| CC(Cl)(Cl)[N+](=O)[O-] | inactive |
| COc1cc(OC)nc(NC(=O)NS(=O)(=O)c2ncccc2OCC(F)(F)F)n1 | inactive |
| CCOC(=O)C(c1c(O)c2ccccc2oc1=O)c1c(O)c2ccccc2oc1=O | inactive |
| CC(C)[N+](=O)[O-] | inactive |
| C=CCC1=C(C)[C@@H](OC(=O)[C@@H]2[C@@H](C=C(C)C)C2(C)C)CC1=O | 61.1 µM (active) |
| O=[N+]([O-])c1cccc2cccnc12 | inactive |
